The values that follow come from PubChem BioAssay (EPA / NIEHS).

Activity calls are given as the source filed them. How the source made its calls: active means hit-call score of the fitted dose curve at least 0.9, where 1 is the maximum; inactive means score below 0.9.

Read-out in test [1]: TIMP metallopeptidase inhibitor 1 (TIMP1), TIMP1 (gene 7076)
The test can be described thus: BSK_hDFCGF_TIMP1: BioMAP Diversity Plus: hDFCGF Assay for TIMP metallopeptidase inhibitor 1 (TIMP1) Biomarker Activity (AID 2283062). Conditions: primary human foreskin fibroblasts; actives raise or lower the signal. A digest of the protocol:
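Primary human foreskin fibroblasts in the hDFCGF system were dosed with compound for 24 h, then TIMP-1 was measured by ELISA. Activity was fitted bidirectionally relative to DMSO control; parallel SRB staining assessed cytotoxicity.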

Read-out in test [2]: Monokine induced gamma interferon (MIG), CXCL9 (gene 4283)
The test can be described thus: BSK_hDFCGF_MIG: BioMAP Diversity Plus: hDFCGF Assay for Monokine induced gamma interferon (MIG) Biomarker Activity (AID 2283063). Conditions: primary human foreskin fibroblasts; actives raise or lower the signal. The method, boiled down: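 ELISA read-out of MIG from primary human dermal fibroblasts 24 h post-dosing. Gain or loss of signal fitted bidirectionally, DMSO as baseline.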

Read-out in test [3]: Vascular cell adhesion molecule 1 (VCAM1), VCAM1 (gene 7412)
In words: BSK_hDFCGF_VCAM1: BioMAP Diversity Plus: hDFCGF Assay for Vascular cell adhesion molecule 1 (VCAM1) Biomarker Activity (AID 2283065).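 On AC50: VCAM-1 protein level quantified by ELISA after 24 h chemical exposure.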 Conditions: primary human foreskin fibroblasts; actives raise or lower the signal. A digest of the protocol: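 Primary human foreskin fibroblasts (hDFCGF system) were dosed with chemical and VCAM-1 was measured by ELISA 24 h later. Bidirectional curve fitting used DMSO as negative control and activity baseline.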

Read-out in test [4]: Plasminogen activator inhibitor-1 (PAI1), SERPINE1 (gene 5054)
The test can be described thus: BSK_hDFCGF_PAI1: BioMAP Diversity Plus: hDFCGF Assay for Plasminogen activator inhibitor-1 (PAI1) Biomarker Activity (AID 2283066). Conditions: primary human foreskin fibroblasts; actives raise or lower the signal. The method, boiled down: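 PAI-1 levels in human dermal foreskin fibroblasts were quantified by ELISA 24 h after dosing, with gain or loss analysed against DMSO. Overt cytotoxicity was checked by sulforhodamine B total-protein staining in parallel cultures.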

Read-out in test [5]: Intercellular Adhesion Molecule 1 (ICAM1), ICAM1 (gene 3383)
In words: BSK_KF3CT_ICAM1: BioMAP Diversity Plus: KF3CT Assay for Intercellular Adhesion Molecule 1 (ICAM1) Biomarker Activity (AID 2283067). Conditions: primary human keratinocytes with fibroblasts; actives raise or lower the signal. The method, boiled down: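 Human keratinocyte plus foreskin fibroblast primary co-culture was exposed to chemical for 24 h. ICAM-1 was then quantified by ELISA, and the data were fit bidirectionally against DMSO as the negative control and baseline.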

Read-out in test [6]: Interferon-gamma inducible Protein 10 (IP10), CXCL10 (gene 3627)
In words: BSK_KF3CT_IP10: BioMAP Diversity Plus: KF3CT Assay for Interferon-gamma inducible Protein 10 (IP10) Biomarker Activity (AID 2283068). Conditions: primary human keratinocytes with fibroblasts; actives raise or lower the signal. The method, boiled down:
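In a primary skin co-culture of keratinocytes and fibroblasts, IP-10 is quantified by ELISA at 24 h after dosing. SRB staining of parallel wells monitors overt toxicity. Curves are fitted both directions against DMSO.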

Read-out in test [7]: Interleukin-1 alpha (IL1a), IL1A (gene 3552)
The test can be described thus: BSK_KF3CT_IL1a: BioMAP Diversity Plus: KF3CT Assay for Interleukin-1 alpha (IL1a) Biomarker Activity (AID 2283070). Conditions: primary human keratinocytes with fibroblasts; actives raise or lower the signal. The method, boiled down: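 Primary skin co-culture (keratinocytes, foreskin fibroblasts), 24 h exposure; ELISA for IL-1a; bidirectional curve fit vs DMSO.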

Read-out in test [8]: TIMP metallopeptidase inhibitor 2 (TIMP2), TIMP2 (gene 7077)
The test can be described thus: BSK_KF3CT_TIMP2: BioMAP Diversity Plus: KF3CT Assay for TIMP metallopeptidase inhibitor 2 (TIMP2) Biomarker Activity (AID 2283071). Conditions: primary human keratinocytes with fibroblasts; actives raise or lower the signal. A digest of the protocol:
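TIMP-2 measured by ELISA at 24 h in human keratinocyte/fibroblast primary co-cultures exposed to chemicals. Both increases and decreases were fitted against DMSO. Parallel cultures were stained with SRB for total protein as an overt-cytotoxicity check.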

Read-out in test [9]: Transforming growth factor beta 1 (TGFb1), TGFB1 (gene 7040)
In words: BSK_KF3CT_TGFb1: BioMAP Diversity Plus: KF3CT Assay for Transforming growth factor beta 1 (TGFb1) Biomarker Activity (AID 2283072). Conditions: primary human keratinocytes with fibroblasts; actives raise or lower the signal. A digest of the protocol:
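ELISA quantifies TGF-b1 at 24 h post-dose in a primary human skin co-culture of keratinocytes and fibroblasts, with gain or loss judged against DMSO. Parallel SRB total-protein staining flags overt cytotoxicity.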

Read-out in test [10]: C-C motif chemokine 2 (Homo sapiens) (UniProt P13500)
The test can be described thus: BSK_KF3CT_MCP1: BioMAP Diversity Plus: KF3CT Assay for Monocyte Chemoattractant Protein 1 (MCP1/CCL2) Biomarker Activity (AID 2283073). Conditions: primary human keratinocytes with fibroblasts; actives raise or lower the signal. A digest of the protocol: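 Human keratinocyte plus foreskin fibroblast primary co-culture exposed to chemical for 24 h. MCP-1 levels measured by ELISA. Bidirectional curve fitting relative to DMSO negative control as baseline.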

Read-out in test [11]: urokinase plasminogen activator (uPA), PLAU (gene 5328)
In words: BSK_KF3CT_uPA: BioMAP Diversity Plus: KF3CT Assay for urokinase plasminogen activator (uPA) Biomarker Activity (AID 2283075). Conditions: primary human keratinocytes with fibroblasts; actives raise or lower the signal. A digest of the protocol: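 Skin co-culture (keratinocytes + foreskin fibroblasts), human primary; 24 h post-dose; uPA by ELISA; gain/loss fit vs DMSO baseline.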

Read-out in test [12]: CD40, CD40 (gene 958)
The test can be described thus: BSK_LPS_CD40: BioMAP Diversity Plus: LPS Assay for CD40 Biomarker Activity (AID 2283076). Conditions: primary human HUVEC with PBMC; actives raise or lower the signal. The method, boiled down:
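Primary human umbilical vein endothelial cells co-cultured with peripheral blood mononuclear cells, LPS-stimulated, were dosed with chemical and read 24 h later. CD40 levels were measured by ELISA and fitted bidirectionally against DMSO as negative control and baseline.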

Read-out in test [13]: E-selectin (Homo sapiens) (UniProt P16581)
In words: BSK_LPS_Eselectin: BioMAP Diversity Plus: LPS Assay for Eselectin Biomarker Activity (AID 2283077). Conditions: primary human HUVEC with PBMC; actives raise or lower the signal. A digest of the protocol:
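Human umbilical vein endothelial cells co-cultured with peripheral blood mononuclear cells under LPS stimulation; E-selectin measured by ELISA 24 h after chemical dosing. Activity fitted bidirectionally against DMSO as negative control and baseline.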

Read-out in test [14]: Interleukin-8 (IL8), CXCL8 (gene 3576)
The test can be described thus: BSK_LPS_IL8: BioMAP Diversity Plus: LPS Assay for Interleukin-8 (IL8) Biomarker Activity (AID 2283078). Conditions: primary human HUVEC with PBMC; actives raise or lower the signal. The method, boiled down: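 Human umbilical vein endothelial cells co-cultured with PBMC were stimulated with LPS; IL-8 levels were measured by ELISA 24 h after chemical dosing. Activity was fitted bidirectionally against DMSO as negative control and baseline.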

Test [15] can be described thus: BSK_LPS_SRB: Viability Assessment in the BioMAP Diversity Plus: LPS Assay (AID 2283079).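 Further: total protein by sulforhodamine B absorbance as a cytotoxicity measure; measured one day after compound addition.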 Conditions: primary human HUVEC with PBMC. The method, boiled down:
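Human umbilical vein endothelial cells co-cultured with PBMC (LPS system) were dosed for 24 h. Total protein was stained with 0.1% sulforhodamine B after 10% TCA fixation, read at 560 nm, and fitted bidirectionally against DMSO baseline.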

Read-out in test [16]: Interleukin-1 alpha (IL1a), IL1A (gene 3552)
In words: BSK_LPS_IL1a: BioMAP Diversity Plus: LPS Assay for Interleukin-1 alpha (IL1a) Biomarker Activity (AID 2283080). Conditions: primary human HUVEC with PBMC; actives raise or lower the signal. A digest of the protocol: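 Human umbilical vein endothelial cells co-cultured with peripheral blood mononuclear cells were LPS-stimulated and exposed to test chemicals for 24 h. IL-1 alpha was quantified by ELISA, with bidirectional curve fitting against DMSO as the negative control and baseline.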

Read-out in test [17]: Monocyte Chemoattractant Protein-1 (MCP1), CCL2 (gene 6347)
In words: BSK_LPS_MCP1: BioMAP Diversity Plus: LPS Assay for Monocyte Chemoattractant Protein-1 (MCP1) Biomarker Activity (AID 2283081).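 On AC50: co-culture stimulated with LPS; secreted MCP-1 protein quantified by ELISA in culture supernatant.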 Conditions: primary human HUVEC with PBMC; actives raise or lower the signal. The method, boiled down:
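HUVEC plus PBMC co-culture (human primary cells, LPS system) exposed to test chemical for 24 h; MCP-1 measured by ELISA. Bidirectional curve fitting against DMSO baseline; parallel SRB total-protein staining flags overt cytotoxicity.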

Read-out in test [18]: Matrix Metallopeptidase 1 (MMP1), MMP1 (gene 4312)
In words: BSK_hDFCGF_MMP1: BioMAP Diversity Plus: hDFCGF Assay for Matrix Metallopeptidase 1 (MMP1) Biomarker Activity (AID 2283064). Conditions: primary human foreskin fibroblasts; actives raise or lower the signal. A digest of the protocol:
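ELISA read-out of MMP1 from human foreskin fibroblasts (primary skin cells), 24 h post-dose. Gain or loss of signal was fitted bidirectionally versus DMSO negative control; cytotoxicity was checked by SRB in parallel cultures.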

Test [19] in a line: BSK_KF3CT_SRB: Viability Assessment in the BioMAP Diversity Plus: KF3CT Assay (AID 2283069).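 Further: read 24 h after compound addition.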 Conditions: primary human keratinocytes with fibroblasts. A digest of the protocol:
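SRB read-out at 560 nm (0.1% stain, TCA-fixed cells) gauges overt cytotoxicity in a human skin keratinocyte–fibroblast co-culture 24 h post-dosing. Signal change was fitted bidirectionally relative to DMSO control.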

Read-out in test [20]: Matrix Metallopeptidase 9 (MMP9), MMP9 (gene 4318)
The test can be described thus: BSK_KF3CT_MMP9: BioMAP Diversity Plus: KF3CT Assay for Matrix Metallopeptidase 9 (MMP9) Biomarker Activity (AID 2283074). Conditions: primary human keratinocytes with fibroblasts; actives raise or lower the signal. A digest of the protocol: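 ELISA read-out of MMP-9 at 24 h post-dosing in a co-culture of human skin keratinocytes and foreskin fibroblasts. Gain or loss of signal was fitted in both directions against DMSO.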

E-selectin (Homo sapiens), sequence (P16581 whole entry, looked up): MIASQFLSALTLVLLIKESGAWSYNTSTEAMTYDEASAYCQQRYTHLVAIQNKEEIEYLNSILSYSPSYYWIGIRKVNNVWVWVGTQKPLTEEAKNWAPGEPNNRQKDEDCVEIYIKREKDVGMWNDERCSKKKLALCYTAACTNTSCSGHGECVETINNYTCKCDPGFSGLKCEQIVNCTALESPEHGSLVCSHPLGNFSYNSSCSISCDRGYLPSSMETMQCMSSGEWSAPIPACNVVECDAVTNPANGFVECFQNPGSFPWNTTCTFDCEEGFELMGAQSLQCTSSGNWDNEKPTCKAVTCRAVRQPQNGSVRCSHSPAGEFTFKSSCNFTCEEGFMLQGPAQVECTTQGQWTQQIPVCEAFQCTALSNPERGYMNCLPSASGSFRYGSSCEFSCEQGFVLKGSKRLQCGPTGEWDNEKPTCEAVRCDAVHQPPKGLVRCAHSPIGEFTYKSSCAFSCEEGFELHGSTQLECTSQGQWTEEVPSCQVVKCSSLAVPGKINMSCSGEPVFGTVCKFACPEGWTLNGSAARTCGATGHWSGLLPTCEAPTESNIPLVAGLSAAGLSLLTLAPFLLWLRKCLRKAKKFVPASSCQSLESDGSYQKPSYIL

For `CC(C)=CCCC(C)CCO` (centres undefined), the outcome in [1], in test [2], in [3], in test [4], in test [5] and in [6] was inactive. The result in [7], in [8], in test [9], in test [10], in test [11] and in test [12] was inactive. The result in test [13], in test [14], in [15], in test [16] and in test [17] was inactive.
Regarding `COC(=O)c1ccccc1O`, the result in test [1], in test [2], in test [18], in [4], in [5] and in test [19] was inactive. Also, the outcome in test [7], in test [9], in test [10], in test [20], in test [11] and in test [12] was inactive. Also, the outcome in test [13], in test [14], in test [15], in test [16] and in test [17] was inactive.
In the case of `Cc1ccc(N)cc1O`, the outcome in [1], in test [2], in [18], in [4], in [5] and in [6] was inactive. For the same compound, the result in test [19], in test [7], in test [8], in test [9], in [10] and in test [11] was inactive. Further, the outcome in test [12], in test [14], in [15], in test [16] and in [17] was inactive.
Turning to `C=CC(=C)CCC=C(C)C`, the result in test [1], in test [2], in test [18], in test [4], in test [5] and in test [19] was inactive. Moreover, the result in [7], in test [9], in [10], in test [20], in test [11] and in test [12] was inactive. The outcome in [13], in [14], in test [15], in test [16] and in [17] was inactive.
The term AC50 denotes the midpoint of the concentration-response curve, whichever way the signal moves. As for `Clc1nc(Cl)c(Cl)c(Cl)c1Cl`, the outcome in test [1], in test [2], in test [3], in test [4], in test [5] and in [6] was inactive. Besides, the outcome in [19], in test [7], in test [8], in test [9], in [10] and in test [20] was inactive. Further, the result in [11] and in [15] was inactive. Moreover, the AC50 was 30.4 µM (active) in test [12]; 30.9 µM (active) in test [13]; 32.7 µM (active) in [14]; 14.4 µM (active) in test [16]; 32.1 µM (active) in test [17].
Consider `CC(C)CC(C)(O)C#CC(C)(O)CC(C)C` (centres undefined), for which the result in test [1], in test [2], in test [18], in test [4], in test [5] and in [19] was inactive. Also, the outcome in test [7], in test [8], in [9], in [11], in test [12] and in [14] was inactive. Further, the result in [15], in [16] and in test [17] was inactive.
In the case of `CN(C)c1ccc(N=NS(=O)(=O)O)cc1`, the result in [1], in [2], in test [4], in test [5], in test [6] and in test [19] was inactive. In addition, the result in test [7], in test [9], in test [10], in test [11], in [12] and in test [13] was inactive. In addition, the result in test [14], in test [15], in test [16] and in [17] was inactive. For the same compound, in test [3], the AC50 is 3.79 µM (active).
